Several values for one entry are separate records, joined by “and”; a condition that tells them apart may be missing. Equal entries are not always repeated. Inconclusive results are not listed. Where a call stands in place of a potency, no number is given. Activity calls are given as the source filed them. Calls come from the whole dose curve; as a rule, active = well fitted cell-killing curve with a large enough effect in the repeat runs; inconclusive = weak or mixed curves; inactive = flat fitted curve, though single readings scatter.
Potency is the fitted concentration of half-maximal effect.

The experiment is described as follows: qHTS RealTime-Glo MT Cell Viability Assay in HepG2 cells - 16 hour (AID 1224885). Note: nearly all actives have a fitted effect of over 50% in size. The note with it: RealTime-Glo luminescence; series mostly up to 76.8 µM. The text has this: U.S. Tox21 Program National Center for Advancing Translational Sciences [NCATS] NIH Chemical Genomics Center [NCGC] U.S. Environmental Protection Agency [EPA] National Institutes of Environmental Health Sciences [NIEHS] National Toxicology Program [NTP] U.S. Food and Drug Administration [FDA] Tox21 Assay Overview: Measure of cell viability is critical in the cell-base assay. Analysis of cell viability is necessary for the characterization of cell responses to cytotoxic drugs and environmental stress. A RealTime-Glo MT Cell Viability Assay to monitor cell viability in real time of continues cell culture during 40 hours of compound treatment was used to screen Tox21 10K library compounds in HepG2 cells. The RealTime-Glo MT Cell Viability Assay is a nonlytic, homogeneous, bioluminescent method to measure cell viability in real time using a simple, plate-based method. The assay involves adding NanoLuc luciferase and a cell-permeant prosubstrate to cells in culture. Viable cells reduce the proprietary prosubstrate to generate a substrate for NanoLuc luciferase. This substrate diffuses from cells into the surrounding culture medium, where it is rapidly used by the NanoLuc Enzyme to produce a luminescent signal. The signal correlates with the number of viable cells, making the assay well suited for cytotoxicity studies.
Tox21 Assay Protocol Summary: The mixture of HepG2 cell suspension and reagents were dispensed at 600cells/6 ul/well in 1536-well tissue culture treated black solid bottom plates using a Multidrop dispenser. After the assay plates were incubated at a 37 C/5% CO2 incubator for 5 hours, 23 nL of compounds dissolved in DMSO, positive and negative controls was transferred to the assay plate by a pintool work station. The plates were incubated at 37 C for 40 hours. The luminescence intensity were measured at 0h, 8h, 16h, 24h, 32h and 40h time points using ViewLux plate reader during compound treatment.
On the technique in general: In qHTS, concentration-response curves come from the screen itself.
For the compound `Clc1ccc(C(Cl)(Cl)Cl)cc1`, the Potency entry is “inactive”. Consider `CC(C)=CC1C(C(=O)OCc2cccc(Oc3ccccc3)c2)C1(C)C` (stereo not given), for which the Potency result is “inactive”. On to `ClC(Cl)(Cl)Br`, for which the Potency entry was “inactive”. In the case of `CC(C)(C#N)N=NC(C)(C)C#N`, the Potency result was “inactive”. Take `Oc1ccc(Cl)cc1Cl`: the Potency result is “inactive”. On to `Nc1ccc2ccccc2c1`, for which the Potency entry was “inactive”. As to `C=CC(=O)OCC(CC)(COC(=O)C=C)COC(=O)C=C`, the Potency is 25.2 µM (active) and 13.8 µM (active). For `ClC(Cl)(Cl)c1ccccc1`, the Potency entry was “inactive”. As to `Cc1ccc(N=CN(C)C=Nc2ccc(C)cc2C)c(C)c1`, the Potency entry was “inactive”. On to `NN=C(N)N`, for which the Potency result was “inactive”. Consider `S=c1[nH]c2ccccc2[nH]1`, for which the Potency result was “inactive”. For the compound `CC1=C(C(=O)Nc2ccccc2)SCCO1`, the Potency result was “inactive”. On to `CNC(=S)S`, for which the Potency result is “inactive”. Take `O=C1CCCO1`: the Potency result is “inactive”. `Cc1ccc([N+](=O)[O-])cc1`: the Potency result was “inactive”. As to `O=S(=O)(O)C(F)(F)C(F)(F)C(F)(F)C(F)(F)C(F)(F)C(F)(F)C(F)(F)C(F)(F)F`, the Potency result is “inactive”. In the case of `Cn1c(-c2ccccc2)cc(-c2ccccc2)[n+]1C`, the Potency result is “inactive”.

For `CCOC(=O)c1ccccc1N`, the Potency result was “inactive”. In the case of `O=C(O)CF` it was “inactive”; in that of `CCCCCCCCCC(CC)c1ccc(S(=O)(=O)O)cc1` (stereo not given), “inactive”. `CC1CC(=O)O1` (stereo not given): the Potency entry is “inactive”. On to `CCOP(=S)(OCC)OP(=S)(OCC)OCC`, for which the Potency entry was “inactive”. Turning to `CCOP(=S)(OCC)SCn1c(=O)oc2cc(Cl)ccc21`, the Potency entry was “inactive”. As for `COP(=O)(NC(C)=O)SC` (stereo not given), the Potency entry is “inactive”. In the case of `COP(=S)(OC)SCn1nnc2ccccc2c1=O`, the Potency entry is “inactive”.

As to `C=C(C)C#N`, the Potency result was “inactive”. Turning to `ClCC(Cl)CCl`, the Potency entry was “inactive”. `CCCCOC(=O)COC(=O)c1ccccc1C(=O)OCCCC`: the Potency result was “inactive”. Consider `COC(=O)Nc1nc2ccccc2[nH]1`, for which the Potency result is “inactive”. To `Nc1ccc([N+](=O)[O-])cc1N` belongs “inactive”; to `CCCCC(C#N)(Cn1cncn1)c1ccc(Cl)cc1` (stereo not given), “inactive”. With `CCOS(=O)(=O)OCC`, the Potency entry is “inactive”. For the compound `OCCOCCO`, the Potency result is “inactive”.

With `CS(=O)(=O)NC(=O)c1cc(Oc2ccc(C(F)(F)F)cc2Cl)ccc1[N+](=O)[O-]`, the Potency result was “inactive”.

Consider `CC[n+]1c(-c2ccccc2)c2cc(N)ccc2c2ccc(N)cc21`, for which the Potency entry is “inactive”. Take `CCC[CH2][Sn]([Cl])([CH2]CCC)[CH2]CCC`: the Potency is 2.19 µM (active) and 692 nM (active). For `OC(c1ccc(Cl)cc1)(c1cncnc1)c1ccccc1Cl` (stereo not given), the Potency was 39.6 µM (active). As to `CCCCOCCOC(C)=O`, the Potency result was “inactive”.

Take `CC(C)=CC1C(C(=O)OCN2C(=O)C3=C(CCCC3)C2=O)C1(C)C` (stereo not given): the Potency result is “inactive”. In the case of `CCOP(=O)(OCC)OCC` it was “inactive”.

These data come from PubChem BioAssay (Tox21).
